Activity calls are given as the source filed them. Rule for the calls: active = hit-call score of the fitted dose curve at least 0.9, where 1 is the maximum; inactive = score below 0.9.
What was measured:
Conditions in all cases: mRNA level, 48 h; actives raise or lower the signal
[1] = read-out: Glutathione S-transferase M3 (GSTM3), GSTM3 (gene 2947); experiment: LTEA_HepaRG_GSTM3: Life Technologies and Expression Analysis (LTEA) Assay for Glutathione S-transferase M3 (GSTM3) using HepaRG (AID 2283501)
Method in brief: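 Expression of GSTM3 is determined by qRT-PCR in human liver HepaRG cells treated 48 h with an 8-point half-log range from 100 uM in 0.5% DMSO.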

[2] = read-out: Heat shock 70 kDa protein 1 (HSPA1A), gene 3303; experiment: LTEA_HepaRG_HSPA1A: Life Technologies and Expression Analysis (LTEA) Assay for Heat shock 70 kDa protein 1 (HSPA1A) using HepaRG (AID 2283502)
Method in brief: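 Differentiated human HepaRG cells in serum-free induction medium were exposed in duplicate for 48 h to eight concentrations (top 100 uM, half-log steps, 0.5% DMSO). HSPA1A mRNA was quantified by qRT-PCR, normalized to ACTB, GAPDH and POLR2A, and fitted bidirectionally against DMSO.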

[3] = read-out: Hypoxia-inducible factor 1-alpha (Homo sapiens) (UniProt Q16665); experiment: LTEA_HepaRG_HIF1A: Life Technologies and Expression Analysis (LTEA) Assay for Hypoxia-inducible factor 1 (HIF1A) Trancription factor using HepaRG (AID 2283503);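 note: HIF1A transcript by TaqMan qRT-PCR normalized to ACTB GAPDH and POLR2A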
Method in brief: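 HepaRG, 48 h exposure, 8-pt half-log series from 100 uM, 0.5% DMSO vehicle, duplicates. Readout: HIF1A transcript by qRT-PCR (Fluidigm array), housekeeping-normalised. Bidirectional curve fit vs DMSO baseline.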

[4] = read-out: 3-Hydroxy-3-Methylglutaryl-CoA Synthase 2 (HMGCS2), HMGCS2 (gene 3158); experiment: LTEA_HepaRG_HMGCS2: Life Technologies and Expression Analysis (LTEA) Assay for 3-Hydroxy-3-Methylglutaryl-CoA Synthase 2 (HMGCS2) using HepaRG (AID 2283504)
Method in brief: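 This steatosis marker was read as HMGCS2 mRNA change in HepaRG cells treated 48 h with up to 100 uM chemical. Normalisation used housekeeping genes; activity in either direction was fitted relative to 0.5% DMSO vehicle.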

[5] = read-out: HGF (gene 3082); experiment: LTEA_HepaRG_HGF: Life Technologies and Expression Analysis (LTEA) Assay for Hepatocyte Growth Facto (HGF) using HepaRG (AID 2283505)
Method in brief: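 Using HepaRG monolayers kept in 0.5% DMSO, chemicals were tested in duplicate over eight half-log concentrations from 100 uM for 48 h. Endpoint: HGF mRNA change relative to DMSO, normalized to ACTB/GAPDH/POLR2A.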

[6] = read-out: Insulin Like Growth Factor 1 (IGF1), IGF1 (gene 3479); experiment: LTEA_HepaRG_IGF1: Life Technologies and Expression Analysis (LTEA) Assay for Insulin Like Growth Factor 1 (IGF1) using HepaRG (AID 2283506)
Method in brief: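 Differentiated human HepaRG cells were dosed for 48 h in serum-free induction medium with 0.5% DMSO, eight half-log concentrations up to 100 uM, in duplicate. IGF1 mRNA was quantified by qRT-PCR normalized to ACTB, GAPDH, POLR2A; bidirectional fitting versus DMSO.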

[7] = read-out: Intercellular Adhesion Molecule 1 (ICAM1), ICAM1 (gene 3383); experiment: LTEA_HepaRG_ICAM1: Life Technologies and Expression Analysis (LTEA) Assay for Intercellular Adhesion Molecule 1 (ICAM1) using HepaRG (AID 2283507)
Method in brief: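 Using the human liver line HepaRG, compounds are tested in duplicate over 48 h at concentrations up to 100 uM. Expression is determined by TaqMan qRT-PCR, normalized to endogenous controls, and analysed relative to 0.5% DMSO vehicle.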

[8] = read-out: Insulin-like growth factor-binding protein 1 (IGFBP1), IGFBP1 (gene 3484); experiment: LTEA_HepaRG_IGFBP1: Life Technologies and Expression Analysis (LTEA) Assay for Insulin-like growth factor-binding protein 1 (IGFBP1) using HepaRG (AID 2283508)
Method in brief: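 HepaRG, 48 h, 8 conc. (max 100 uM, half-log), duplicates, 0.5% DMSO. Readout: TaqMan qRT-PCR, ACTB/GAPDH/POLR2A normalisation. Fit: bidirectional vs DMSO.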

[9] = read-out: Interleukin 6 (IL6), IL6 (gene 3569); experiment: LTEA_HepaRG_IL6: Life Technologies and Expression Analysis (LTEA) Assay for Interleukin 6 (IL6) using HepaRG (AID 2283509)
Method in brief: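 HepaRG cells exposed in duplicate for 48 h to eight half-log concentrations, top 100 uM, in 0.5% DMSO serum-free induction medium. mRNA measured by qRT-PCR, normalized to ACTB, GAPDH and POLR2A. Bidirectional fit versus DMSO.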

[10] = read-out: Interleukin 6 Receptor (IL6R), IL6R (gene 3570); experiment: LTEA_HepaRG_IL6R: Life Technologies and Expression Analysis (LTEA) Assay for Interleukin 6 Receptor (IL6R) using HepaRG (AID 2283510);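 for AC50: TaqMan qRT-PCR signal normalized to ACTB GAPDH and POLR2A housekeeping genes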
Method in brief: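 Differentiated human HepaRG cells, plated 48 h then switched to serum-free induction medium, were dosed in duplicate for 48 h at eight half-log concentrations up to 100 uM in 0.5% DMSO. IL6R mRNA quantified by qRT-PCR, normalized to ACTB/GAPDH/POLR2A; bidirectional fit versus DMSO.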

[11] = read-out: Potassium channel subfamily K member 1 (KCNK1), KCNK1 (gene 3775); experiment: LTEA_HepaRG_KCNK1: Life Technologies and Expression Analysis (LTEA) Assay for Potassium channel subfamily K member 1 (KCNK1) using HepaRG (AID 2283511)
Method in brief: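 Differentiated HepaRG cells, 48 h exposure in serum-free induction medium with 0.5% DMSO; 8 concentrations, half-log from 100 uM, duplicate. KCNK1 mRNA by qRT-PCR, normalized to ACTB, GAPDH, POLR2A; bidirectional fit vs DMSO.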

[12] = read-out: Keratin 19 (KRT19), KRT19 (gene 3880); experiment: LTEA_HepaRG_KRT19: Life Technologies and Expression Analysis (LTEA) Assay for Keratin 19 (KRT19) using HepaRG (AID 2283512)
Method in brief: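 Readout is qRT-PCR of KRT19 mRNA, normalized to ACTB, GAPDH and POLR2A, from HepaRG cells treated 48 h with eight-point half-log dilutions topping at 100 uM. Activity in either direction is scored relative to 0.5% DMSO vehicle.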

[13] = read-out: Lipase C (LIPC), LIPC (gene 3990); experiment: LTEA_HepaRG_LIPC: Life Technologies and Expression Analysis (LTEA) Assay for Lipase C (LIPC) using HepaRG (AID 2283514)
Method in brief: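 HepaRG cells, 48 h after plating, treated in duplicate for 48 h in serum-free induction medium over 8 half-log concentrations from 100 uM, 0.5% DMSO. LIPC mRNA by TaqMan qRT-PCR normalized to ACTB/GAPDH/POLR2A; bidirectional fit versus DMSO.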

[14] = read-out: Lipoprotein lipase (LPL), LPL (gene 4023); experiment: LTEA_HepaRG_LPL: Life Technologies and Expression Analysis (LTEA) Assay for Lipoprotein lipase (LPL) using HepaRG (AID 2283515)
Method in brief: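 Differentiated HepaRG cells, plated 48 h, then exposed 48 h in serum-free induction medium to 8 concentrations (top 100 uM, half-log steps) in 0.5% DMSO, duplicate. LPL mRNA measured by qRT-PCR, normalized to ACTB, GAPDH and POLR2A.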

[15] = read-out: MicroRNA 122 (MIR122), gene 406906; experiment: LTEA_HepaRG_MIR122: Life Technologies and Expression Analysis (LTEA) Assay for MicroRNA 122 (MIR122) using HepaRG (AID 2283516); note: the transcript read is the microRNA miR-122
Method in brief: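 Differentiated human HepaRG cells were exposed 48 h in serum-free induction medium to eight half-log concentrations (top 100 uM, 0.5% DMSO). Transcript level was measured by TaqMan qRT-PCR, normalized to ACTB, GAPDH and POLR2A, and fitted bidirectionally versus DMSO.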

[16] = read-out: matrix metalloproteinase-10 (MMP10), MMP10 (gene 4319); experiment: LTEA_HepaRG_MMP10: Life Technologies and Expression Analysis (LTEA) Assay for matrix metalloproteinase-10 (MMP10) using HepaRG (AID 2283517)
Method in brief: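 Differentiated HepaRG cells in serum-free induction medium exposed 48 h in duplicate to 8-point half-log series up to 100 uM in 0.5% DMSO. mRNA quantified by qRT-PCR, normalised to ACTB, GAPDH, POLR2A; bidirectional fit versus DMSO.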

[17] = read-out: MYC, MYC (gene 4609); experiment: LTEA_HepaRG_MYC: Life Technologies and Expression Analysis (LTEA) Assay for MYC using HepaRG (AID 2283518)
Method in brief: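 Expression changes were scored by TaqMan qRT-PCR with ACTB, GAPDH and POLR2A normalization. Cultures in serum-free induction medium received duplicate 8-point concentration series, highest 100 uM, for 48 h; DMSO (0.5%) served as baseline.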

[18] = read-out: Paternally Expressed 10 (PEG10), PEG10 (gene 23089); experiment: LTEA_HepaRG_PEG10: Life Technologies and Expression Analysis (LTEA) Assay for Paternally Expressed 10 (PEG10) using HepaRG (AID 2283520)
Method in brief: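 Differentiated HepaRG cells, plated 48 h then switched to serum-free induction medium, were exposed in duplicate for 48 h to eight half-log concentrations topping at 100 uM in 0.5% DMSO. PEG10 mRNA was quantified by TaqMan qRT-PCR, normalised to ACTB, GAPDH and POLR2A.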

[19] = read-out: JUN Transcription Factor, JUN (gene 3725); experiment: LTEA_HepaRG_JUN: Life Technologies and Expression Analysis (LTEA) Assay for JUN Transcription Factor using HepaRG (AID 2283513)
Method in brief: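 Differentiated HepaRG cells were exposed to chemicals for 48 h in serum-free induction medium, 8 concentrations from 100 uM in half-log steps, 0.5% DMSO vehicle, in duplicate. JUN mRNA was quantified by TaqMan qRT-PCR, normalized to ACTB, GAPDH, POLR2A.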

Measured: AC50

Hypoxia-inducible factor 1-alpha (Homo sapiens), sequence (Q16665 whole entry, looked up): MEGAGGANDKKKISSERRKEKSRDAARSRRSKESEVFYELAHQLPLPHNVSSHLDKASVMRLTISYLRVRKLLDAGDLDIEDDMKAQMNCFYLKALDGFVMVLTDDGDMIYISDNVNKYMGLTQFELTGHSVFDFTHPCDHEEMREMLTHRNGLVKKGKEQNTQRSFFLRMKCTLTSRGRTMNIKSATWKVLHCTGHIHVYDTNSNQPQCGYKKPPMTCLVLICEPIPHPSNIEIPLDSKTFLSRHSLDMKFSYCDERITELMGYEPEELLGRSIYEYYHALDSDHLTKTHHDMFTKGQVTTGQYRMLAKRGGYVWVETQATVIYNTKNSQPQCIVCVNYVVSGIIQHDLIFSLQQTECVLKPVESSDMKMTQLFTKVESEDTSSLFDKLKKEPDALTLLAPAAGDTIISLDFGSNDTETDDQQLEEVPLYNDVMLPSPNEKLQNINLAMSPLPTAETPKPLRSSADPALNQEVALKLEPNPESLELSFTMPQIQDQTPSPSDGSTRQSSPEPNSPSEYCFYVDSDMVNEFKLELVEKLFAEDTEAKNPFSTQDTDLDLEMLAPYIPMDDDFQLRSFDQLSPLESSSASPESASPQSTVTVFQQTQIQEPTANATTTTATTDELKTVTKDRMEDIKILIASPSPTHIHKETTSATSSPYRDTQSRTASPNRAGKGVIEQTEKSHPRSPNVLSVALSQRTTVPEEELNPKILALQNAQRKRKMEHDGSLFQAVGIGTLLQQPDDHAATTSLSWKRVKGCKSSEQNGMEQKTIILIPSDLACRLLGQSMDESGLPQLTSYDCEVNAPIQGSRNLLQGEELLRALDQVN

CNC(=O)ON=CC(C)(C)SC
not listed: [19]
inactive: all other assays above

C#CCOS(=O)OC1CCCCC1Oc1ccc(C(C)(C)C)cc1 (stereo not drawn)
inactive: [7] | [19] | [13]
active: [1] 29.7 µM | [2] 27.2 µM | [3] 26.4 µM | [4] 25.6 µM | [5] 20.1 µM | [6] 19.5 µM | [9] 23.1 µM | [10] 14.5 µM | [11] 21.5 µM | [12] 12.8 µM | [14] 28.7 µM | [15] 28.2 µM | [16] 22.5 µM | [17] 22.8 µM | [18] 24.2 µM

N#Cc1nn(-c2c(Cl)cc(C(F)(F)F)cc2Cl)c(N)c1S(=O)C(F)(F)F (stereo not drawn)
active: [1] 80.8 µM | [2] 11.9 µM | [3] 79.5 µM | [4] 38.3 µM | [5] 90.3 µM | [6] 13.4 µM | [8] 47.7 µM | [9] 44.8 µM | [10] 91.4 µM | [12] 12.6 µM | [13] 42.6 µM | [14] 31.3 µM | [15] 59.2 µM | [16] 30.7 µM | [17] 35.1 µM | [18] 23.6 µM
inactive: [7] | [11]

CCc1nn(C)c(C(=O)NCc2ccc(C(C)(C)C)cc2)c1Cl
inactive: [3] | [10] | [19]
active: [1] 4.76 µM | [2] 9.92 µM | [4] 8.88 µM | [5] 78.6 µM | [6] 0.782 µM | [7] 2.34 µM | [9] 1.37 µM | [11] 9.92 µM | [12] 0.616 µM | [13] 0.58 µM | [14] 2.22 µM | [15] 1.85 µM | [16] 26.5 µM | [17] 5.39 µM | [18] 0.484 µM

CCCCNC(=O)OCC#CI
active: [2] 50 µM
not listed: [8]
inactive: all other assays above

CCCCNC(=O)n1c(NC(=O)OC)nc2ccccc21
not listed: [8]
inactive: all other assays above

From PubChem BioAssay (EPA / NIEHS)
